Measurements published in PubChem BioAssay (Tox21).
“And” between values parts separate entries of the source, which are not always exact repeats. Equal entries are not always repeated. Records with an inconclusive call do not appear. The source made the active and inactive calls. Unless noted, calls come from the whole dose curve; as a rule, active = well fitted curve in the direction sought with a large enough effect in the repeat runs; inconclusive = weak or mixed curves; inactive = no such curve, though single readings can be large; an effect the other way counts as inactive or inconclusive.

Tests used:
[1] = A CellTox Green Cytotoxicity Assay to monitor cytotoxicity in HepG2 cells - 8 hour (AID 1224890); note: nearly all actives have a fitted effect of over 45% in size
Outline: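 Fluorescent DNA-binding dye, 600 HepG2 cells/well, 5 h preincubation then compound in DMSO; same plates read at 0–40 h, 37 C.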

[2] = qHTS assay to identify small molecule antagonists of the estrogen receptor alpha (ER-alpha) signaling pathway using the BG1 cell line in the presence of 0.1 nM 17-beta-estradiol - cell viability counter screen (AID 1259241); note: nearly all actives have a fitted effect of over 40% in size
Outline: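 Viability in VM7Luc4E2 cells after 22 hr compound exposure under 0.1 nM 17beta-estradiol stimulation, by CellTiter-Fluor.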

[3] = qHTS assay to identify small molecule antagonists of the androgen receptor (AR) signaling pathway using the MDA cell line in the presence of 0.5 nM R1881 - cell viability counter screen (AID 1259242); note: nearly all actives have a fitted effect of over 45% in size
Outline: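 Human breast carcinoma MDA-kb2 cells, cultured without CO2, receive compounds alongside 0.5 nM (final) R1881 agonist. After 16 hr at 37C, viability is taken as live-cell protease signal.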

[4] = target: Estrogen receptor (Homo sapiens) (UniProt P03372); experiment: qHTS assay to identify small molecule antagonists of the estrogen receptor alpha (ER-alpha) signaling pathway using the BG1 cell line in the presence of 0.1 nM 17-beta-estradiol (AID 1259244); note: nearly all actives have a fitted effect of over 50% in size
Estrogen receptor (Homo sapiens), sequence (P03372 whole entry, looked up): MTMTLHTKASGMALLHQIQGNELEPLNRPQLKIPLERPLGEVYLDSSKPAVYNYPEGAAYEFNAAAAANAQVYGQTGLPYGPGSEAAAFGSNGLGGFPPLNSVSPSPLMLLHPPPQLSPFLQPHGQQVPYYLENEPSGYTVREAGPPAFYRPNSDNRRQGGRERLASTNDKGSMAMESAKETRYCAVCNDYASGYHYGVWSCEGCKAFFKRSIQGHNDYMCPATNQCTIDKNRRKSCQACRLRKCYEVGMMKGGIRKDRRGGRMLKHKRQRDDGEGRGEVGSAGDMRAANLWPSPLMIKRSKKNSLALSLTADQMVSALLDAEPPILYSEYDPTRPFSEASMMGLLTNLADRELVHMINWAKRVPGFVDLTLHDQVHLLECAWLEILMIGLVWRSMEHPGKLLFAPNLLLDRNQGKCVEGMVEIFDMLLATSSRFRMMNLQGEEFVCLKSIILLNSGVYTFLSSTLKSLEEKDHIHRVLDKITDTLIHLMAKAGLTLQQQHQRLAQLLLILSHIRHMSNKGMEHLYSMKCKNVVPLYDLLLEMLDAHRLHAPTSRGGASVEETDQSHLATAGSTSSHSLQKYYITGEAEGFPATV
Outline: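 Seeding of stripped-serum-adapted VM7Luc4E2 cells, 24 h attachment, compound transfer, then 0.1 nM final 17beta-estradiol; after 22 h incubation, ONE-Glo reagent and luminescence reading.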

[5] = qHTS assay to identify small molecule phospholipidosis (PLD) inducers (AID 1259344; active = well fitted curve in the direction sought with a large enough effect; an effect the other way counts as inactive or inconclusive)
Outline: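 Accumulated phospholipid, stained red by LipidTOX during 24 h compound treatment of HepG2 cells at 37 C, is quantified from images as pit number and intensity, normalised per cell using Hoechst-stained nuclei.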

[6] = qHTS assay to identify small molecule HDAC inhibitors (AID 1259364);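 note: wild-type HCT-116 cells with endogenous class I/II HDAC activity; top concentration of the series differs between compounds; nearly all actives have a fitted effect of over 45% in size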
Outline: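 After a 2 hr compound incubation (37C, 5% CO2), HCT-116 cells seeded at 1,500/well the day before received HDAC-Glo reagent; signal read as luminescence after 30 min at room temperature.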

[7] = qHTS assay to identify small molecule HDAC inhibitors - cell viability counter screen (AID 1259365); note: series mostly up to about 92 µM; nearly all actives have a fitted effect of over 50% in size
Outline: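 Cytotoxicity was gauged in wild-type HCT-116 cells after a brief 2hr treatment with DMSO-dissolved compounds at 37C and 5% CO2, using CellTiter-Glo luminescence developed for 30min at room temperature.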

[8] = qHTS assay to identify small molecule agonists of the sonic hedgehog signaling (Shh) pathway - cell viability counter screen (AID 1259366); note: nearly all actives have a fitted effect of over 50% in size; note: potency is the fitted concentration of half-maximal effect
Outline: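 Stable Gli1-Luc NIH/3T3 clone, 2,000 cells/well. Compound exposure 24hr at 37C. Read-out: CellTiter-Fluor fluorescence.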

[9] = qHTS assay to identify small molecule antagonists of the sonic hedgehog signaling (Shh) pathway - cell viability counter screen (AID 1259367); note: nearly all actives have a fitted effect of over 55% in size
Outline: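 CellTiter-Fluor signal in conditioned medium-stimulated 3T3 Gli1-Luc cells, 23 hr compound exposure, 37C.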

[10] = qHTS assay to identify small molecule agonists of the sonic hedgehog signaling (Shh) pathway (AID 1259368; calls by dose curve;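 note: NIH/3T3-derived 3T3Gli1-Luc cells carrying a stable Gli1-driven firefly luciferase reporter; series mostly up to about 92 µM; nearly all actives have a fitted effect of over 15% in size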)
Outline: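 Stable NIH/3T3 Gli1-Luc reporter clone; 24 hr cpd exposure after a 4 hr settling period; luminescence endpoint.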

[11] = qHTS assay to identify small molecule antagonists of the sonic hedgehog signaling (Shh) pathway (AID 1259369; calls by dose curve; note: nearly all actives have a fitted effect of over 45% in size)
Outline: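 Gli1 transcriptional reporter (firefly Luc) in NIH/3T3 background, conditioned-medium activated. 24hr exposure, luminescence endpoint.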

[12] = qHTS assay to identify small molecule agonists of the androgen receptor (AR) signaling pathway in the presence of an antagonist - cell viability counter screen (AID 1259379);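 note: MDA-kb2 human breast cancer cells carrying an MMTV luciferase reporter; series mostly up to about 92 µM; nearly all actives have a fitted effect of over 25% in size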
Outline: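 Counter screen for cell viability run in parallel with the AR agonist-mode luciferase assay. MDA-kb2 cells were co-treated with nilutamide (3.0uM final) and compounds, then incubated 16 hr at 37C, and CellTiter-Fluor fluorescence was measured.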

[13] = qHTS assay to identify small molecule agonists of the estrogen receptor beta (ER-beta) signaling pathway - cell viability counter screen (AID 1259380); note: nearly all actives have a fitted effect of over 30% in size; note: potency is the fitted concentration of half-maximal effect
Outline: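 In this qHTS counter screen, HEK293T cells carrying an ER-beta/UAS beta-lactamase reporter, grown in 2% charcoal-stripped FBS, received compound for 16 hr; ATP-based CellTiter-Glo luminescence was then read after 30 min at room temperature.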

[14] = qHTS assay to identify small molecule antagonists of the estrogen receptor beta (ER-beta) signaling pathway - cell viability counter screen (AID 1259382);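 note: HEK293T cells carrying ER-beta-UAS-bla reporter stimulated with estradiol; series mostly up to about 92 µM; nearly all actives have a fitted effect of over 55% in size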
Outline: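 HEK293T ER-beta-UAS-bla, 2% charcoal-stripped FBS; compounds + 1nM E2 16 hr 37C; CellTiter-Glo luminescence, 30 min RT.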

[15] = target: Estrogen receptor (Homo sapiens) (UniProt P03372); experiment: qHTS assay to identify small molecule agonists of the estrogen receptor alpha (ER-alpha) signaling pathway in the presence of an antagonist (AID 1259383; calls by dose curve; note: top concentration of the series differs between compounds; nearly all actives have a fitted effect of over 15% in size)
Outline: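 ER-alpha agonism measured under antagonist challenge: 10.0nM ICI-182,780 (final) plus compound, 15 concentrations, 22hr, VM7Luc4E2 ERE-luciferase cells. Read by luminescence.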

[16] = target: Estrogen receptor beta (Homo sapiens) (UniProt Q92731); experiment: qHTS assay to identify small molecule agonists of the estrogen receptor beta (ER-beta) signaling pathway (AID 1259377; active = well fitted activation curve with a large enough effect in the signal ratio in the repeat runs, not every such curve was filed as active; the % refers to the signal ratio)
Estrogen receptor beta (Homo sapiens), sequence (Q92731 whole entry, looked up): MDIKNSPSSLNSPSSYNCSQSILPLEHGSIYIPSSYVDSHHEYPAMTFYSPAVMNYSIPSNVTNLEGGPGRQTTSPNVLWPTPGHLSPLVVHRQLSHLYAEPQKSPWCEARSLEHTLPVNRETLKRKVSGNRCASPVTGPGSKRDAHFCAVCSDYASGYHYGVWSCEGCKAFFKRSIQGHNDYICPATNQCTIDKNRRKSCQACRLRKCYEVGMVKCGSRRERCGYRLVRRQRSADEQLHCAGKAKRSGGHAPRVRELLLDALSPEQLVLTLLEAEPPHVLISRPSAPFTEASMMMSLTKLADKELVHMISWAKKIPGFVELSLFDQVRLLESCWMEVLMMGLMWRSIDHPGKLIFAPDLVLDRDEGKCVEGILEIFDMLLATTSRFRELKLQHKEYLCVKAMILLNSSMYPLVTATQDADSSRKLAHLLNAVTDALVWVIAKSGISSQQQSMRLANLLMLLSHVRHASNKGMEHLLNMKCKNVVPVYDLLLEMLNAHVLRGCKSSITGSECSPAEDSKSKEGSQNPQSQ
Outline: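 Measured by fluorescence intensity from a B/G FRET beta-lactamase substrate (2 h, room temperature) in ER-beta-UAS-bla HEK293T cells treated with DMSO-dissolved compounds for 16 hr at 37C and 5% CO2.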

[17] = target: Estrogen receptor beta (Homo sapiens) (UniProt Q92731); experiment: qHTS assay to identify small molecule antagonists of the estrogen receptor beta (ER-beta) signaling pathway (AID 1259378; active = well fitted inhibition curve with a large enough effect in the signal ratio in the repeat runs, not every such curve was filed as active; the % refers to the signal ratio)
Outline: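 Antagonist mode: compounds added to beta-lactamase reporter HEK293T ER-beta-UAS cells stimulated with E2 (1nM final), 16 hr at 37C. LiveBLAzer B/G FRET substrate, 2 hours room temperature, fluorescence read-out.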

[18] = qHTS assay to identify small molecule agonists or antagonists of the thyroid stimulating hormone receptor (TSHR) signaling pathway - wild type cell line counter screen (AID 1259384; calls by dose curve)
Outline: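 Counter screen in untransfected Hek293: compounds (15-point titration, triplicate) plus phosphodiesterase inhibitor Ro20-1724 added after 18 h plating; 30 min RT. Intracellular cAMP via competitive d2/cryptate immunoassay, 1 h incubation.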
% is set by controls: 0 for no effect and ±100 for the full control effect.

O=C1C(CCS(=O)c2ccccc2)C(=O)N(c2ccccc2)N1c1ccccc1 (stereo unspecified)
inactive: Potency [1] | outcome [2] | outcome [3] | outcome [4] | Potency [5] | Potency [6] | outcome [7] | Potency [8] | outcome [9] | Potency [10] | Potency [11] | Potency [12] | Potency [13] | Potency [14] | Potency [15]

Cc1nccn1CC1CCc2c(c3ccccc3n2C)C1=O (stereo unspecified)
inactive: Potency [1] | outcome [2] | outcome [3] | outcome [4] | PLD induction [5] -0.746% [at 7.66 µM] and -2.67% [at 3.15 µM] | Potency [6] | outcome [7] | Potency [8] | outcome [9] | Potency [10] | Potency [11] | outcome [16] | Potency [17] | Potency [12] | Potency [13] | Potency [14] | Potency [15] | outcome [18]

CCN(CC)C(=O)c1ccc(O)c(OC)c1
inactive: Potency [1] | outcome [2] | outcome [3] | outcome [4] | Potency [5] | Potency [6] | Potency [8] | outcome [9] | Potency [10] | Potency [11] | outcome [16] | Potency [12] | Potency [13] | Potency [14] | Potency [15] | outcome [18]

COC[C@H](c1ccc(C(F)(F)F)cc1)N1CCN(C2(C)CCN(C(=O)c3c(C)ncnc3C)CC2)C[C@H]1C
active: Potency [13] 2.66 µM
inactive: Potency [1] | outcome [2] | outcome [3] | outcome [4] | Potency [6] | outcome [7] | Potency [8] | outcome [9] | Potency [10] | Potency [11] | outcome [16] | Potency [17] | Potency [12] | Potency [14] | Potency [15] | outcome [18]

COC(=O)C1=C(C)NC(C)=C(C(=O)OCC(C)=O)C1c1ccccc1[N+](=O)[O-] (stereo unspecified)
inactive: Potency [1] | outcome [2] | outcome [3] | outcome [4] | Potency [5] | Potency [6] | outcome [7] | Potency [10] | Potency [12] | Potency [13] | Potency [14] | Potency [15] | outcome [18]
active: Potency [8] 26.6 µM

CC(=O)NC(Cc1ccccc1)C(=O)O (stereo unspecified)
inactive: Potency [1] | outcome [2] | outcome [3] | outcome [4] | Potency [5] | Potency [6] | outcome [7] | Potency [8] | outcome [9] | Potency [10] | Potency [11] | Potency [12] | Potency [13] | Potency [14] | Potency [15] | outcome [18]

CCn1cc(C(=O)O)c(=O)c2cc(F)c(N3CCN(C)CC3)cc21
inactive: cytotoxicity increase [1] -10.7% [at 15.8 µM] | activity change, negative = cytotoxicity [2] 1.73% [at 19 µM] | viability change, negative = cytotoxic [3] 1.22% [at 19 µM] | activity change, negative = inhibition [4] 6.79% [at 19 µM] | Potency [5] | activity change, negative = inhibition [6] -0.624% [at 19 µM] | activity change, negative = cytotoxicity [7] 2.46% [at 19 µM] | viability change, negative = cytotoxic [8] 6.14% [at 19 µM] | viability change, negative = cytotoxic [9] 3.37% [at 19 µM] | activity change [10] -0.335% [at 18.9 µM, stronger effect = higher value] | activation [16] 2.22% [at 19 µM] | activity change, negative = cytotoxicity [12] 3.8% [at 19 µM] | activity change, negative = cytotoxicity [13] 5.67% [at 19 µM] | activity change, negative = cytotoxicity [14] 0.879% [at 19 µM] | activation [15] 1.75% [at 19 µM] | cAMP activity change [18] -4.11% [at 18.9 µM]

CC(C)(C)OC(=O)N1C[C@@H](F)C[C@H]1C(=O)O
inactive: Potency [1] | outcome [2] | outcome [3] | outcome [4] | Potency [6] | outcome [7] | Potency [8] | outcome [9] | Potency [10] | Potency [11] | outcome [16] | Potency [17] | Potency [12] | Potency [13] | Potency [14] | Potency [15] | outcome [18]

COc1nc(C)nc(N)n1
inactive: Potency [1] | outcome [2] | outcome [3] | outcome [4] | Potency [6] | outcome [7] | Potency [8] | outcome [9] | Potency [10] | Potency [11] | outcome [16] | Potency [17] | Potency [12] | Potency [13] | Potency [14] | Potency [15] | outcome [18]

CC(=O)OC(C)(C)C
inactive: Potency [1] | outcome [2] | outcome [3] | outcome [4] | Potency [6] | outcome [7] | Potency [8] | outcome [9] | Potency [10] | Potency [11] | outcome [16] | Potency [17] | Potency [12] | Potency [13] | Potency [14] | Potency [15]

NCCNC(=O)c1ccc(Cl)cn1
inactive: Potency [1] | outcome [2] | outcome [3] | outcome [4] | Potency [5] | Potency [6] | outcome [7] | Potency [8] | outcome [9] | Potency [10] | Potency [12] | Potency [13] | Potency [14] | Potency [15] | outcome [18]

CC1CCN(CCCC(=O)c2ccc(F)cc2)CC1
inactive: Potency [1] | outcome [2] | outcome [3] | outcome [4] | Potency [5] | Potency [6] | outcome [7] | Potency [8] | outcome [9] | Potency [10] | Potency [11] | outcome [16] | Potency [12] | Potency [13] | Potency [14] | Potency [15] | outcome [18]

O=[N+]([O-])c1ccc(Oc2ccc([N+](=O)[O-])cc2)cc1
inactive: Potency [1] | outcome [2] | outcome [3] | outcome [4] | Potency [6] | outcome [7] | Potency [8] | outcome [9] | Potency [10] | Potency [11] | outcome [16] | Potency [17] | Potency [12] | Potency [13] | Potency [14] | Potency [15]

COCCOC(=O)CC#N
inactive: Potency [1] | outcome [2] | outcome [3] | outcome [4] | Potency [6] | outcome [7] | Potency [8] | outcome [9] | Potency [10] | Potency [11] | outcome [16] | Potency [17] | Potency [12] | Potency [13] | Potency [14] | Potency [15] | outcome [18]

CCCCCOC(=O)Nc1nc(=O)n([C@@H]2O[C@H](C)[C@@H](O)[C@H]2O)cc1F
inactive: Potency [1] | outcome [2] | outcome [3] | outcome [4] | Potency [5] | Potency [6] | outcome [7] | Potency [8] | outcome [9] | Potency [10] | outcome [16] | Potency [17] | Potency [12] | Potency [13] | Potency [14] | Potency [15] | outcome [18]

O=C(O)c1cccc(C(=O)O)n1
inactive: Potency [1] | outcome [2] | outcome [3] | outcome [4] | Potency [6] | outcome [7] | Potency [8] | outcome [9] | Potency [10] | Potency [11] | outcome [16] | Potency [17] | Potency [12] | Potency [13] | Potency [14] | Potency [15] | outcome [18]
